From PubChem BioAssay (NCI)
About 83,000 compounds went through this panel and 20% of them were active in at least one assay; those are over-represented in the sample as a whole.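 Single-concentration screen, 48 h exposure, 96-well plates. Endpoint: percent growth. Below 10 = active.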 The source made the active and inactive calls.

Key:
Assay in all cases: NCI-60 one-dose screen, 48 h (100 = growth as untreated, 0 = no growth, -100 = all killed)
Conditions in all cases: 10 µM unless noted
BT-549 breast = tested on: BT-549 breast
MDA-MB-435 melanoma = tested on: MDA-MB-435 melanoma
SW-620 colon = tested on: SW-620 colon
MCF7 breast = tested on: MCF7 breast
HCC-2998 colon = tested on: HCC-2998 colon
KM12 colon = tested on: KM12 colon
HCT-116 colon = tested on: HCT-116 colon

Measured: growth

CS(=O)(=O)c1ccc(-c2[nH]c3ccc(F)cc3c2/C=N/NC(N)=S)cc1
active: MDA-MB-435 melanoma -16.3%
inactive: BT-549 breast 39.3% | SW-620 colon 21.3% | MCF7 breast 19.3% | HCC-2998 colon 24.3% | KM12 colon 18.5%

C=C(CNCCc1ccc(O)cc1)[C@@H]1CC[C@]2(COC3CCCCO3)CC[C@]3(C)[C@H](CC[C@@H]4[C@@]5(C)CCC(NCCO)C(C)(C)[C@@H]5CC[C@]43C)[C@@H]12 (stereo not given in full)
active: MDA-MB-435 melanoma -89.8% | SW-620 colon -76.2% | MCF7 breast -84.3% | HCT-116 colon -95.3% | HCC-2998 colon -89.5% | KM12 colon -84.9%
inactive: BT-549 breast 41.2%

COc1ccc(/C=N/NC(=O)Cn2c(-c3ccc(S(C)(=O)=O)cc3)nc3cc(Cl)ccc32)cc1
inactive: BT-549 breast 43.1% | SW-620 colon 30.5% | MCF7 breast 17.2% | HCC-2998 colon 19.4% | KM12 colon 13.3%
active: MDA-MB-435 melanoma -17.8%

C[C@@H]1CC[C@@H]2[C@@H]1[C@H](OC(=O)c1ccc3ccccc3c1)[C@]1(C3CCCCC3)C[C@@H](OC(=O)CO)[C@@]2(C)O1
active: BT-549 breast 0.366%
inactive: MDA-MB-435 melanoma 72.1% | MCF7 breast 20.5% | HCT-116 colon 28.3% | HCC-2998 colon 51.3% | KM12 colon 54.2%

Clc1cnc(Nc2ccc(OCCN3CCCC3)cc2)nc1NCc1ccco1
active: MCF7 breast -0.965% | HCT-116 colon 7.55% | KM12 colon 4.56%
inactive: BT-549 breast 45.7% | MDA-MB-435 melanoma 34.5% | HCC-2998 colon 59.1%

Cc1csc(NC(=O)c2sc3nc(-c4cccs4)ccc3c2N)n1
inactive: MDA-MB-435 melanoma 108% | SW-620 colon 99.4% | MCF7 breast 71.3% | HCC-2998 colon 114% | KM12 colon 92.9%

CCN1CCN(c2ccc(Nc3cc(-c4cccnc4Nc4c(Cl)c(OC)cc(OC)c4Cl)ncn3)cc2)CC1
inactive: BT-549 breast 60.1% | MDA-MB-435 melanoma 89.7% | SW-620 colon 55% | MCF7 breast 40.9% | HCT-116 colon 71.9% | HCC-2998 colon 75.6% | KM12 colon 73.9%

Clc1ccc2c(NCCCN3CCN(c4nc(-n5ccnc5)nc5ccccc45)CC3)ccnc2c1
inactive: BT-549 breast 67.6% | MDA-MB-435 melanoma 71.2% | HCT-116 colon 72.8% | HCC-2998 colon 95.7% | KM12 colon 87.8%
active: SW-620 colon -52.9% | MCF7 breast -29.3%

CO[C@H]1/C=C/O[C@@]2(C)Oc3c(C)c(O)c4c(c3C2=O)C(=O)C(/C=N/N(c2ccccc2)c2ccccc2)=C(NC(=O)/C(C)=C\C=C\[C@H](C)[C@H](O)[C@@H](C)[C@@H](O)[C@@H](C)[C@H](OC(C)=O)[C@@H]1C)C4=O
active: MDA-MB-435 melanoma -17.4% | SW-620 colon 2.36% | MCF7 breast 2.54% | HCT-116 colon 0.555% | HCC-2998 colon -70.4% | KM12 colon -23.9%

O=C(Nc1cccc2[nH]c(C(F)(F)F)nc12)c1cc(Cl)ccc1Cl
inactive: MDA-MB-435 melanoma 33.3% | SW-620 colon 42.4% | MCF7 breast 16.7% | HCT-116 colon 25.7% | HCC-2998 colon 33.8% | KM12 colon 20%

O=C(NCc1cccnc1)c1cc(-c2csc3c(=O)cc(N4CCOCC4)oc23)cc2c1OCCO2
active: MCF7 breast 8.29%
inactive: BT-549 breast 54.3% | MDA-MB-435 melanoma 32.9% | HCT-116 colon 45.2% | HCC-2998 colon 41.8% | KM12 colon 48.9%

COc1ccc(C(=O)/C=C/c2cc3c(c(OC)c2)OCC(=O)N3)cc1
inactive: MDA-MB-435 melanoma 26.2% | SW-620 colon 14.7% | MCF7 breast 31.5% | HCT-116 colon 11.8% | HCC-2998 colon 67.9% | KM12 colon 14.7%

CC[C@@H](C[C@H](CCO)c1ccccc1)c1cc2ccccc2o1
inactive: BT-549 breast 97.7% | MDA-MB-435 melanoma 102% | SW-620 colon 89.6% | MCF7 breast 117% | HCT-116 colon 76.6% | HCC-2998 colon 109% | KM12 colon 88.7%

CC(C)n1nc(C#Cc2cccc3cc(-c4cccc(C(F)(F)F)c4)ncc23)c2c(N)ncnc21
inactive: BT-549 breast 97.7% | MDA-MB-435 melanoma 67.3% | MCF7 breast 75.7% | HCT-116 colon 31.4% | HCC-2998 colon 98.1% | KM12 colon 60.9%

C=C1c2c(C)nn(-c3ccc(NC(C)=O)cc3)c2N(C)C23CC1C1(C)c4c(C)nn(-c5ccc(NC(C)=O)cc5)c4N(C)C(C)(CC12)C3 (stereo not given)
inactive: BT-549 breast 44% | MDA-MB-435 melanoma 30.6% | SW-620 colon 27.9% | HCT-116 colon 13.4% | HCC-2998 colon 44.7% | KM12 colon 23.6%
active: MCF7 breast 9.67%

Nc1c(C(=O)c2ccc(Cl)s2)sc2nc3c(cc12)CCCC3
inactive: MDA-MB-435 melanoma 119% | SW-620 colon 106% | MCF7 breast 41.3% | HCT-116 colon 105% | HCC-2998 colon 111% | KM12 colon 96.6%

Cc1cc(Cl)nc(N(CCCNc2ccnc3cc(Cl)ccc23)Cc2ccccn2)n1
inactive: BT-549 breast 54% | MDA-MB-435 melanoma 52.7% | SW-620 colon 53.3% | MCF7 breast 32.9% | HCT-116 colon 14.9% | HCC-2998 colon 74.2% | KM12 colon 48%

Cc1cc(N2CCCCC2)nc(N(CCNc2ccnc3cc(Cl)ccc23)Cc2ccccn2)n1
inactive: BT-549 breast 64.3% | MDA-MB-435 melanoma 68.1% | SW-620 colon 45.7% | MCF7 breast 26.2% | HCC-2998 colon 84.6% | KM12 colon 55.2%

COc1cc(NC(=O)c2cccc(-c3cc(=O)c4c(OC)c(OC)c(OC)cc4o3)c2)cc(OC)c1OC
inactive: BT-549 breast 27% | SW-620 colon 67% | MCF7 breast 34.3% | HCC-2998 colon 74.1% | KM12 colon 45.8%
active: MDA-MB-435 melanoma 6.36%

CCn1nc(C#Cc2c(C)ccc3c(Nc4ccc(Cl)cc4)nccc23)c2c(N)ncnc21
inactive: SW-620 colon 25% | HCC-2998 colon 31.6% | KM12 colon 14.2%
active: MDA-MB-435 melanoma -26.3% | MCF7 breast 6.61% | HCT-116 colon 6.73%

CS(=O)(=O)c1ccc(-c2nc3cc(Cl)ccc3n2CC(=O)NO)cc1
inactive: MDA-MB-435 melanoma 106% | SW-620 colon 96.2% | MCF7 breast 81.3% | HCT-116 colon 103% | HCC-2998 colon 115% | KM12 colon 93.9%

C=C(C)[C@@H]1CC[C@]2(CN)CC[C@]3(C)[C@H](CC[C@@H]4[C@@]5(C)CCC(N)[C@@](C)(CO)[C@@H]5CC[C@]43C)[C@@H]12 (stereo not given in full)
active: MDA-MB-435 melanoma -86.7% | MCF7 breast -72.2% | HCT-116 colon -85.5% | HCC-2998 colon -53.6% | KM12 colon -72.1%
inactive: BT-549 breast 80.4%

Fc1ccc(Nc2nc3nonc3nc2Nc2ccc(F)cc2)cc1
active: MDA-MB-435 melanoma 5.74% | SW-620 colon 9.46% | MCF7 breast 3.66% | KM12 colon 3.91%
inactive: HCC-2998 colon 13.1%

CS(=O)(=O)c1ccc(N/N=C/c2c(-c3ccc(S(C)(=O)=O)cc3)[nH]c3ccc(F)cc23)cc1
inactive: BT-549 breast 23.9% | MDA-MB-435 melanoma 40.3% | SW-620 colon 59.7% | MCF7 breast 18.9% | HCC-2998 colon 52.3% | KM12 colon 29.2%

CC(C)n1nc(C#Cc2cccc(NC(=O)c3cccc(C(F)(F)F)c3)c2)c2c(N)ncnc21
inactive: MCF7 breast 14.4%
active: BT-549 breast 9.72% | MDA-MB-435 melanoma 2.12% | SW-620 colon 1.28% | HCC-2998 colon 2.89% | KM12 colon 3.28%

Nc1c(C(=O)c2ccccc2)nnc2ncnn12
inactive: MDA-MB-435 melanoma 110% | SW-620 colon 106% | MCF7 breast 97.2% | HCT-116 colon 105% | HCC-2998 colon 97.6% | KM12 colon 105%

COC(=O)c1ccc2oc(NC(=O)c3ccc(N4CCOCC4)c([N+](=O)[O-])c3)nc2c1
inactive: BT-549 breast 95.7% | MDA-MB-435 melanoma 107% | SW-620 colon 100% | MCF7 breast 94.1% | HCT-116 colon 93% | HCC-2998 colon 105% | KM12 colon 102%

C=C1C(=O)O[C@H]2[C@H]1CC/C(Cn1cc(CNCCc3c[nH]c4ccccc34)nn1)=C\CC[C@@]1(C)O[C@@H]21
inactive: BT-549 breast 90.6% | MDA-MB-435 melanoma 97% | MCF7 breast 90.2% | HCT-116 colon 64.8% | HCC-2998 colon 97.1% | KM12 colon 98%

COc1ccc(OC)c(Nc2nc3nonc3nc2Nc2cccc(Br)c2)c1
inactive: MDA-MB-435 melanoma 14.9% | SW-620 colon 11.7% | HCT-116 colon 10.9% | HCC-2998 colon 25%
active: MCF7 breast 5.95% | KM12 colon 7.96%

COc1ccc(OC)c(Nc2nc3nonc3nc2Nc2cc(OC)ccc2OC)c1
inactive: MDA-MB-435 melanoma 43.1% | SW-620 colon 57.3% | MCF7 breast 65.7% | HCT-116 colon 17.6% | HCC-2998 colon 56.7% | KM12 colon 67.4%
